Measured values: PubChem BioAssay (NCATS)
Inconclusive results are not listed. Where a call stands in place of a potency, no number is given. Unmarked numbers belong to inactive results. Active and inactive are the calls of the source. Calls come from the whole dose curve; as a rule, active = well fitted cell-killing curve with a large enough effect; inconclusive = small, poorly fitted or top-dose-only effect, or effect the other way; inactive = flat fitted curve, though single readings scatter.

System: PA-1
Experiment: Primary qHTS to identify gynecologic anti-cancer compounds using libraries of approved drugs and bioactive compounds (AID 1345084); note: nearly all actives have a fitted effect of over 55% in size
Details: Gynecologic cancer cell panel viability, ATPlite luminescence, 48 h; series mostly up to 57.5 µM
Procedure, shortened: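 Five-concentration response, 48 h; readout is ATP-driven luciferase luminescence.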

| Structure (SMILES) | Potency | activity change, negative = cytotoxicity |
| --- | --- | --- |
| CC1(C)C(=O)N2c3ccccc3[C@]3(CC(n4cnc5ccccc5c4=O)C(=O)O3)[C@H]2N1O (stereo partly specified) | inactive | – |
| CC(=O)OC[C@@]12[C@@H](OC(C)=O)C[C@@H](C)[C@](C)([C@@H]3C[C@H]4C=CO[C@H]4O3)[C@H]1CCC[C@]21CO1 | inactive | – |
| COC1CC(=O)C23C(=O)NC(CC(C)C)C2C(C)C(C)=CC3/C=C(\C)CCC1O (stereo unspecified) | inactive | – |
| CC(=O)c1c(O)cc2cccc3c2c1CC(C)(O)O3 (stereo unspecified) | inactive | – |
| C/C=C(\C)C(=O)O[C@@H](C)[C@H]1CC[C@]2(O)C3CCC4C[C@@H](OC5CC(OC)C(OC6CC(OC)C(OC7CC(OC)C(OC8OC(C)C(OC9OC(CO)C(O)C(O)C9O)C(OC)C8O)C(C)O7)C(C)O6)C(C)O5)CC[C@]4(C)C3[C@H](O)[C@@H](O)[C@]12C (stereo partly specified) | – | 3.34% [at 6.55 µM] |
| C/C=C/C=C/C(CC(=O)O)Nc1ccc(C=O)cc1 (stereo unspecified) | inactive | – |
| C=C1CC[C@H]2[C@@](C)(CCC(O)[C@@]2(C)CO)[C@@H]1C/C=C(/C(=O)O)C(O)CO (stereo partly specified) | inactive | – |
| COc1cc(C[C@H]2COC(=O)[C@@H]2Cc2ccc(O)c(OC)c2)ccc1O | inactive | – |
| C#Cc1cnc2[nH]c(=O)n(C(CC)CC)c2n1 | inactive | – |
| N[C@@H](CC(=O)N1CCn2c(nnc2C(F)(F)F)C1)Cc1[nH]nc2c(F)c(F)ccc12 | inactive | – |
| CC1(C)CCC2(C(=O)OC3OC(COC4OC(CO)C(O)C(O)C4O)C(O)C(O)C3O)CCC3(C)C(=CCC4C5(C)CCC(O)C(C)(C(=O)O)C5CCC43C)C2C1O (stereo unspecified) | – | -2.93% [at 11.6 µM] |
